Bioassay records (PubChem)
GC-B act: GC-B (human) receptor activation; activation, % at 10 µM; AID 1920062; HEK293-GC-B cells, CNP EC30, cGMP TR-FRET; 0% at EC30 CNP, 100% saturating CNP; 370,000 tested, 0.11% active;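 active = activation at 10 µM reaching about 35% in either raw or pattern-adjusted values, limit read from the data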
PfM18AAP inh: blocks P. falciparum M18 aspartyl aminopeptidase | recombinant PfM18AAP, H-Glu-NHMec fluorogenic cleavage | inhibition, % at 7.35 µM | 290,000 tested, 1.2% active | AID 1822;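 active = inhibition above the campaign mean inhibition over all tested compounds plus 3 SD, cut at about 28% in these data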
PLCb3 inh: PLC-beta3 (human) inhibition, primary screen; Purified PLC-beta3, fluorogenic substrate, fluorescence; inhibition, % at 12.2 µM; 370,000 tested, 0.18% active; in the data active = inhibition above about 11%
Rce1 inhib: yeast Ras-converting enzyme inhibition; Q03530; yeast membranes, quenched prenylated peptide cleavage fluorescence; calls only; 290,000 tested, 0.27% active; AID 2563;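 active = fall in fluorescence gain of 50% or more versus controls, with final raw signal at or below 3038400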
NPR1 activator: GC-A (human) enzyme activation | HEK293 GC-A cells, cGMP TR-FRET, EC30 ANP; 0% at EC30 ANP, 100% saturating ANP | activation, % at 10 µM | 370,000 tested, 0.14% active; in the data active = activation above about 40%
Target sequence (P16066 whole entry, looked up): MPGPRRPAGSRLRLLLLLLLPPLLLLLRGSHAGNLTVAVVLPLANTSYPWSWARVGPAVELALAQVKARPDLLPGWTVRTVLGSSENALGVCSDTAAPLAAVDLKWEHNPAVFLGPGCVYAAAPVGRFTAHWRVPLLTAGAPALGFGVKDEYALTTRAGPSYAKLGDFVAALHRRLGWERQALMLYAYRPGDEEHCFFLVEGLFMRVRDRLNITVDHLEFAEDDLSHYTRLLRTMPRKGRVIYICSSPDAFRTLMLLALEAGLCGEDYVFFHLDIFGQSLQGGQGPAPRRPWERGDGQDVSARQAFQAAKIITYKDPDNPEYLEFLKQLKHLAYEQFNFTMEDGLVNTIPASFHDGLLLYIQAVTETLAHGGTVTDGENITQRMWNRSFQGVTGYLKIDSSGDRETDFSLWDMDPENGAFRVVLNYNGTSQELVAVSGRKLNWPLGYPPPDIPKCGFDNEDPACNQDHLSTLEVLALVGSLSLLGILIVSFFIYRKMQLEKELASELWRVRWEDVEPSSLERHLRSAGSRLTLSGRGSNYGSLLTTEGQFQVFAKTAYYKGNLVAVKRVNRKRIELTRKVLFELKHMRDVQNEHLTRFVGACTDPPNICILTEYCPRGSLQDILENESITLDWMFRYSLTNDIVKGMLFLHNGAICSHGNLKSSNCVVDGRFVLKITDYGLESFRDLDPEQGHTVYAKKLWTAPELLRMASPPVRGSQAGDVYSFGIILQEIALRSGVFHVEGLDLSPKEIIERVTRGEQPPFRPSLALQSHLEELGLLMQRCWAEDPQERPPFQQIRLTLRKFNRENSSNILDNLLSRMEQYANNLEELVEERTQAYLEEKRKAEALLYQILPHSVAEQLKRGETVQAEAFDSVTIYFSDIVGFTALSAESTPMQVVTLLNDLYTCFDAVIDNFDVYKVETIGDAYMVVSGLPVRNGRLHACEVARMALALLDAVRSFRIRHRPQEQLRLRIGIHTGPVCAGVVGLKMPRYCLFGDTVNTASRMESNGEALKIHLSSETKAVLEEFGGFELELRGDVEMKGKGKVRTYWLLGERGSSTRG
PLCg1 inh: blocks human PLC-gamma1 enzyme activity. inhibition, % at 12.2 µM. purified PLC-gamma1, fluorogenic substrate, fluorescence. P19174. 370,000 tested, 0.84% active
PLCgamma1 ctr: PLC-gamma1 inhibition, counter-screen for PLC-beta3 hits; shares compounds with PLCg1 inh; purified PLC-gamma1, fluorogenic substrate, fluorescence; inhibition, % at 12.3 µM; 3,300 tested, 3.1% active; AID 743258
PLCbeta3 conf: confirmation of human PLC-beta3 inhibitors; shares compounds with PLCg1 inh; purified PLC-beta3, fluorogenic substrate fluorescence; inhibition, % at 12.3 µM; 3,300 tested, 1% active; AID 743261; in the data active = inhibition above about 11%
Hits are given with their value; – = inactive; · = no result shown. Most compounds without a hit are left out; they make up all but 2.2% or so of the library. Cut-off read from the data, not from the text of the source, unless noted: active = inhibition above about 9.5%; inactive = the rest.

SMILES | GC-B act | PfM18AAP inh | PLCb3 inh | Rce1 inhib | NPR1 activator | PLCg1 inh | PLCgamma1 ctr | PLCbeta3 conf
COC(=O)[C@H](C)NC(=O)[C@@H]1CC=C[C@@H]2CCN(CCc3ccccc3)C(=O)[C@@H]21 | – | · | – | · | – | – | · | ·
O=C(CSc1nncn1-c1ccccc1)Nc1ccc(N2CCOCC2)cc1 | – | – | – | – | – | 9.8 | – | –
Cc1cc(SCC(=O)N2CCCC2=O)nc2ccccc12 | – | · | – | · | – | 12 | – | –
COc1cc(CNc2ncnc3c2ncn3[C@H]2CN(Cc3cccc(C(F)(F)F)c3)C[C@@H](COC(C)=O)O2)cc(OC)c1OC | – | · | – | · | – | – | · | ·
CCCN(CC1CC1)C(=O)CNc1nnnn1-c1ccccc1 | – | · | – | · | – | – | · | ·
Cc1ccc(C)c(SCC(=O)NCc2ccco2)c1 | – | – | 12 | – | – | – | – | –
Cc1ccc(OCCCOc2ccc(Cl)cc2Cl)c([N+](=O)[O-])n1 | – | · | – | · | – | – | · | ·
CC1(C)OC2OC(COC(=O)c3ccc([N+](=O)[O-])cc3)C3OC(C)(C)OC3C2O1 (stereo not drawn) | – | – | – | – | – | 11 | – | –
COc1ccc(S(=O)(=O)N2CCc3ccccc3C2)cc1OC | – | – | – | – | – | 13 | – | –
COC(=O)[C@]12C[C@H](CC(=O)N3CCN(C(=O)c4ccco4)CC3)C(=O)N(Cc3ccc(Cl)cc3Cl)C1=C[C@H](COCc1ccccc1)O[C@@H]2C | – | · | – | · | – | 13 | – | –
CC(C)(C)c1ccccc1OCC(O)CN1CCN(c2ccccn2)CC1 (stereo not drawn) | – | – | – | – | – | 12 | – | –
O=C(CCc1c[nH]c2ccccc12)Nc1ccc(Nc2cccnc2)cc1 | – | · | – | · | – | – | · | ·
Cc1c(C(=O)NCc2cccnc2)sc2ncn(CC(=O)N3CCCCC3C)c(=O)c12 (stereo not drawn) | – | – | – | – | – | 11 | – | –
CCC1CCCCN1C(=O)N[C@@H](CCSC)C(=O)OC (stereo partly drawn) | – | – | – | – | – | – | · | ·
Cc1ccc(-n2c(C)n[nH]c2=S)cc1C | – | – | – | – | – | – | · | ·
CN(C)CCCNS(=O)(=O)c1ccc(NC2CCCCCC2)c([N+](=O)[O-])c1 | – | – | – | – | – | 15 | – | –
O=C(OCC#CCSc1nnc(-c2cccc3ccccc23)o1)c1cccc(F)c1 | – | · | – | · | – | – | · | ·
CCOC(=O)C(C)C1(O)c2ccccc2-c2ncccc21 (stereo not drawn) | – | – | – | – | – | 12 | – | –
O=C(c1ccccc1)C1CCN(c2ncnc3sccc23)CC1 | – | · | – | · | – | – | · | ·
Cc1ccc(OCCn2ccnc2)c([N+](=O)[O-])c1 | – | – | – | – | – | 13 | – | –
CCCCNC(=O)COC(=O)c1ccc(C)c(NC(=O)c2ccco2)c1 | – | – | – | – | – | – | · | ·
Cc1cc(C(=O)N2CCN(c3ccc([N+](=O)[O-])cc3)CC2)no1 | – | – | – | – | – | 9.5 | – | –
COc1ccccc1NS(=O)(=O)c1ccc(N/N=C(\C)C(C)C)c([N+](=O)[O-])c1 | – | – | 13 | – | – | 9.9 | – | –
O=C(Nc1ccc2c(c1)OCO2)Nc1ccccc1F | – | – | – | – | – | – | · | ·
C=C1CC2(CC(c3ccccc3)OC(c3ccccc3)C2)OC1=O (stereo not drawn) | – | · | – | · | – | 13 | – | –
CCCC[C@H](C(=O)N(C)c1ccccc1)[C@@H](O)c1ccc(C(C)=O)cc1 | – | · | – | · | – | – | · | ·
CCOC(=O)[C@]12CCCC3=C1N(CCC3)C(=O)[C@@H](CC(=O)NCC1CCCCC1)C2 | – | · | – | · | – | – | · | ·
Clc1ccc(-n2c(SCc3cccc4ccccc34)nnc2-c2ccccn2)cc1 | – | · | – | · | – | – | · | ·
COc1ccc(-c2cc(-c3nnc(SCc4cccc5ccccc45)n3N)[nH]n2)cc1 | – | · | – | · | – | – | · | ·
CN1/C(=C/C(=O)C2CCC2)Sc2ccccc21 | – | – | – | – | – | 11 | – | –
